# Reference: ChEMBL document CHEMBL1961873, “Compounds: GSK PKIS; Assays: Nanosyn kinase panel” (2012)
# Tested on: Epidermal growth factor receptor (Homo sapiens), P00533 [L861Q]
# Details: at 0.1 µM
# Sequence of Epidermal growth factor receptor (Homo sapiens), P00533 [L861Q] (P00533 whole entry L861Q): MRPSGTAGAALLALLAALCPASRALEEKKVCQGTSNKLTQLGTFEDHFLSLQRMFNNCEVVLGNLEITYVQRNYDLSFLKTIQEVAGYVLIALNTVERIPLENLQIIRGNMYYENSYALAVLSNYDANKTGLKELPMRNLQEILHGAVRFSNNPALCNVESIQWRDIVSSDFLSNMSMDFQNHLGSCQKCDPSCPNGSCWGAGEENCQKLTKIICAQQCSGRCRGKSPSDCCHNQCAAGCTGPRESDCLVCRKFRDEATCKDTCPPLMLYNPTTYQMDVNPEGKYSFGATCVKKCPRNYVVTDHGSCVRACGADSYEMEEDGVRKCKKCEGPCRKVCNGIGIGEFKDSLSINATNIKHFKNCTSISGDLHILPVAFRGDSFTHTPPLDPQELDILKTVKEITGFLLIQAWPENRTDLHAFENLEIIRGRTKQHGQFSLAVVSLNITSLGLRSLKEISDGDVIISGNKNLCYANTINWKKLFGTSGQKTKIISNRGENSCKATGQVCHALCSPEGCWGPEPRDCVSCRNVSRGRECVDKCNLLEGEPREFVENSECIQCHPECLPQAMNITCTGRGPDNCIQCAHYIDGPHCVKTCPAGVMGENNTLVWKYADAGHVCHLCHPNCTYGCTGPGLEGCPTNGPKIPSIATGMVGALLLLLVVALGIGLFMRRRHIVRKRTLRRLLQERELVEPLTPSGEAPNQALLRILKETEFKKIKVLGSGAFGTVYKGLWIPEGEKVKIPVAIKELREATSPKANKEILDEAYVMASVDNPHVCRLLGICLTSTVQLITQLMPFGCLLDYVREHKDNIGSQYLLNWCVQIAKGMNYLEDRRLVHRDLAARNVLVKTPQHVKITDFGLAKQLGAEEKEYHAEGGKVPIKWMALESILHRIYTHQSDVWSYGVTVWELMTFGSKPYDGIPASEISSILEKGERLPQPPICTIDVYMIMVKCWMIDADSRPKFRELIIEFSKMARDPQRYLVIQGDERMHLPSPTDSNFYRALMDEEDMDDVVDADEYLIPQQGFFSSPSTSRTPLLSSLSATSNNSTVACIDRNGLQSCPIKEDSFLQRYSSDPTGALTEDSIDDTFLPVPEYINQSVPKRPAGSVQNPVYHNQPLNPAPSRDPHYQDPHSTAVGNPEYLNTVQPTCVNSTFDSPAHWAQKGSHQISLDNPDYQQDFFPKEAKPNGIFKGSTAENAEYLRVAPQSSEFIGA
row,SMILES,inhibition [%]
1,O=C(Nc1n[nH]c2cc(-c3ccc(F)cc3)ccc12)C1CC1,1.33
2,CNC(=O)c1cccc(C#Cc2cncnc2Nc2ccc(OCc3cccc(F)c3)c(Cl)c2)c1,25.9
3,COc1cccc(-c2c[nH]c3c(N/N=C/c4ccncc4)ncnc23)c1,8.35
4,CCn1c(-c2nonc2N)nc2cnc(Oc3cccc(NC(=O)c4ccc(N(C)C)cc4)c3)cc21,1.12
5,COc1ccc(-c2cc3c(N)ncnc3o2)cc1,-0.61
6,c1ccc(-c2nc3n(c2-c2ccc4c(c2)OCO4)CCC3)nc1,0.86
7,FC(F)(F)c1cccc(-c2nn3ncccc3c2-c2ccnc(Nc3ccc4c(c3)OCCO4)n2)c1,8.83
8,CC(C)COC(=O)c1ccc2c(c1)/C(=C/Nc1ccc(S(N)(=O)=O)cc1)C(=O)N2,-1.62
9,COc1ccc(-c2nn3ncccc3c2-c2ccnc(Nc3ccc4c(c3)OCCO4)n2)cc1,5.78
10,CN1CCC(n2cnc(-c3ccc(F)cc3)c2-c2ccnc(N)n2)CC1,1.43
11,N#Cc1c(NC(=O)c2ccc(F)cc2)sc2c1CCCC2,-0.06
12,COC(=O)Nc1nc2ccc(S(=O)(=O)c3ccc(NC(=O)Nc4cc(C(F)(F)F)ccc4F)cc3)cc2[nH]1,0.81
13,NS(=O)(=O)c1ccc(N/N=C2\C(=O)Nc3ccc4ncccc4c32)cc1,1.5
14,[O-][S+]1CCN(Cc2ccc(-c3ccc4ncnc(Nc5ccc(OCc6cccc(F)c6)c(Cl)c5)c4c3)o2)CC1,77.5
15,Cc1cccc2c1NC(=O)/C2=N\Nc1ccc(S(N)(=O)=O)cc1,1.86
16,CS(=O)(=O)CCNCc1ccc(-c2ccc3ncnc(Nc4ccc(OCc5ccccc5)c(C(F)(F)F)c4)c3c2)o1,17.8

row,SMILES,inhibition [%]
1,Nc1nc(-c2cccc(Cl)c2)c(-c2ccc3ncccc3n2)s1,3.07
2,CNC(=O)c1cncc(/C=C/c2ccccc2Cl)c1,1.06
3,CCn1c(-c2nonc2N)nc2c(C#CC(C)(C)O)ncc(OC3CCNCC3)c21,-0.91
4,CCn1c(-c2nonc2N)nc2ccccc21,1.96
5,Cc1ccc(O)cc1Nc1ccnc2cc(-c3ccccn3)ccc12,59.8
6,Nc1ncc(-c2cccc(S(N)(=O)=O)c2)c2scc(-c3ccc(F)c(Cl)c3)c12,5.17
7,COc1cc2c(cc1Nc1nc(Nc3ccsc3C(N)=O)c3cc[nH]c3n1)N(C(=O)CN(C)C)CCC2(C)C,1.86
8,COc1ccc2[nH]c3c4[nH]c5ccc(OC)cc5c4c4c(c3c2c1)C(=O)NC4=O,7.22
9,COc1ccc(-c2cc(-c3c[nH]nc3-c3ccccn3)ccn2)cc1,4.61
10,c1cc(-c2cnn3nc(N4CCOCC4)ccc23)nc(NC2CC2)n1,3.88
11,NS(=O)(=O)c1ccc(Nc2ncc(-c3ccccc3)o2)cc1,2.61
12,CCN(CC)S(=O)(=O)c1ccc(OC)c(Nc2ncc(-c3ccccc3)o2)c1,3.42
13,CC(=O)NCc1cccc(C#Cc2cncnc2Nc2ccc(OCc3cccc(F)c3)c(Cl)c2)c1,24
14,COc1ccc(-c2oc3ncnc(N)c3c2-c2ccc(NC(=O)Nc3cc(C(F)(F)F)ccc3F)cc2)cc1,4.81
15,CCn1cc(-c2ccnc3[nH]ccc23)c(-c2cccc(NC(=O)Nc3ccc(OCc4ccccc4)cc3)c2)n1,-1.65

# Tested on: Epidermal growth factor receptor (Homo sapiens), P00533 [L861Q]
# Details: at 1 µM
row,SMILES,inhibition [%]
1,O=C(Nc1n[nH]c2cc(-c3ccc(F)cc3)ccc12)C1CC1,2.33
2,CNC(=O)c1cccc(C#Cc2cncnc2Nc2ccc(OCc3cccc(F)c3)c(Cl)c2)c1,45.7
3,COc1cccc(-c2c[nH]c3c(N/N=C/c4ccncc4)ncnc23)c1,45.4
4,CCn1c(-c2nonc2N)nc2cnc(Oc3cccc(NC(=O)c4ccc(N(C)C)cc4)c3)cc21,-0.57
5,COc1ccc(-c2cc3c(N)ncnc3o2)cc1,-1.15
6,c1ccc(-c2nc3n(c2-c2ccc4c(c2)OCO4)CCC3)nc1,1.07
7,FC(F)(F)c1cccc(-c2nn3ncccc3c2-c2ccnc(Nc3ccc4c(c3)OCCO4)n2)c1,33.4
8,CC(C)COC(=O)c1ccc2c(c1)/C(=C/Nc1ccc(S(N)(=O)=O)cc1)C(=O)N2,-0.46
9,COc1ccc(-c2nn3ncccc3c2-c2ccnc(Nc3ccc4c(c3)OCCO4)n2)cc1,34.3
10,CN1CCC(n2cnc(-c3ccc(F)cc3)c2-c2ccnc(N)n2)CC1,6.75
11,N#Cc1c(NC(=O)c2ccc(F)cc2)sc2c1CCCC2,-1.78
12,COC(=O)Nc1nc2ccc(S(=O)(=O)c3ccc(NC(=O)Nc4cc(C(F)(F)F)ccc4F)cc3)cc2[nH]1,2.11
13,NS(=O)(=O)c1ccc(N/N=C2\C(=O)Nc3ccc4ncccc4c32)cc1,-1.33
14,[O-][S+]1CCN(Cc2ccc(-c3ccc4ncnc(Nc5ccc(OCc6cccc(F)c6)c(Cl)c5)c4c3)o2)CC1,95.7
15,Cc1cccc2c1NC(=O)/C2=N\Nc1ccc(S(N)(=O)=O)cc1,0.73
16,CS(=O)(=O)CCNCc1ccc(-c2ccc3ncnc(Nc4ccc(OCc5ccccc5)c(C(F)(F)F)c4)c3c2)o1,41.7

row,SMILES,inhibition [%]
1,Nc1nc(-c2cccc(Cl)c2)c(-c2ccc3ncccc3n2)s1,10.1
2,CNC(=O)c1cncc(/C=C/c2ccccc2Cl)c1,7.25
3,CCn1c(-c2nonc2N)nc2c(C#CC(C)(C)O)ncc(OC3CCNCC3)c21,-0.16
4,CCn1c(-c2nonc2N)nc2ccccc21,0.53
5,Cc1ccc(O)cc1Nc1ccnc2cc(-c3ccccn3)ccc12,91.9
6,Nc1ncc(-c2cccc(S(N)(=O)=O)c2)c2scc(-c3ccc(F)c(Cl)c3)c12,10.2
7,COc1cc2c(cc1Nc1nc(Nc3ccsc3C(N)=O)c3cc[nH]c3n1)N(C(=O)CN(C)C)CCC2(C)C,14.5
8,COc1ccc2[nH]c3c4[nH]c5ccc(OC)cc5c4c4c(c3c2c1)C(=O)NC4=O,21.2
9,COc1ccc(-c2cc(-c3c[nH]nc3-c3ccccn3)ccn2)cc1,4.33
10,c1cc(-c2cnn3nc(N4CCOCC4)ccc23)nc(NC2CC2)n1,2.28
11,NS(=O)(=O)c1ccc(Nc2ncc(-c3ccccc3)o2)cc1,2.73
12,CCN(CC)S(=O)(=O)c1ccc(OC)c(Nc2ncc(-c3ccccc3)o2)c1,2.22
13,CC(=O)NCc1cccc(C#Cc2cncnc2Nc2ccc(OCc3cccc(F)c3)c(Cl)c2)c1,42.1
14,COc1ccc(-c2oc3ncnc(N)c3c2-c2ccc(NC(=O)Nc3cc(C(F)(F)F)ccc3F)cc2)cc1,7.85
15,CCn1cc(-c2ccnc3[nH]ccc23)c(-c2cccc(NC(=O)Nc3ccc(OCc4ccccc4)cc3)c2)n1,2.37
